Records with an inconclusive call do not appear. Calls of active or inactive are those of the source. Unless noted, the call rests on the fitted dose curve.
Assays:
[1] = qHTS assay for small molecule agonists of retinoid X receptor alpha signaling (AID 588544); settings: HEK293T RXRa-UAS-bla, beta-lactamase reporter, 18 h; 530 nm emission;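 on activation: 0% = DMSO basal wells and 100% = reference agonist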
[2] = target: Retinoic acid receptor RXR-alpha (Homo sapiens) (UniProt P19793); assay: as above; settings: HEK293T RXRa-UAS-bla, beta-lactamase reporter, 18 h; series mostly up to 76.7 µM
Retinoic acid receptor RXR-alpha (Homo sapiens), sequence (P19793 whole entry, looked up): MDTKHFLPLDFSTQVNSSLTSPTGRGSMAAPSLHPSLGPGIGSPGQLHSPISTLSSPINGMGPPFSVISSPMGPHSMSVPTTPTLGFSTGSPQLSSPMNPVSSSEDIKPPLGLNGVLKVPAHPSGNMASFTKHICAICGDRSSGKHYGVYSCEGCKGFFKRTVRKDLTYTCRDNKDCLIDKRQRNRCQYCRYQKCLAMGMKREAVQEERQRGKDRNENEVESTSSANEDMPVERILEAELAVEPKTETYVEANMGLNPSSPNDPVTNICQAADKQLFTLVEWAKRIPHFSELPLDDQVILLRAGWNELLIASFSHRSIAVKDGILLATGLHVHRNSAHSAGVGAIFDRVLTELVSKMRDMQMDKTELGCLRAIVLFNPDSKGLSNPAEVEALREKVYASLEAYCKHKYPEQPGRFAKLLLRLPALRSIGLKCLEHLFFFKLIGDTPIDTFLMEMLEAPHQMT

[3] = target: Thyroid hormone receptor beta (Homo sapiens) (UniProt P10828); assay: qHTS assay for small molecule agonists of thyroid hormone receptor beta signaling (AID 588545); settings: TR-UAS-bla GripTite HEK 293, beta-lactamase ratio, agonist mode, 18 h, percent of T3 response, DMSO as zero; series mostly up to 76.7 µM;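 further: 0% = DMSO only and 100% = 10 nM T3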
Thyroid hormone receptor beta (Homo sapiens), sequence (P10828 whole entry, looked up): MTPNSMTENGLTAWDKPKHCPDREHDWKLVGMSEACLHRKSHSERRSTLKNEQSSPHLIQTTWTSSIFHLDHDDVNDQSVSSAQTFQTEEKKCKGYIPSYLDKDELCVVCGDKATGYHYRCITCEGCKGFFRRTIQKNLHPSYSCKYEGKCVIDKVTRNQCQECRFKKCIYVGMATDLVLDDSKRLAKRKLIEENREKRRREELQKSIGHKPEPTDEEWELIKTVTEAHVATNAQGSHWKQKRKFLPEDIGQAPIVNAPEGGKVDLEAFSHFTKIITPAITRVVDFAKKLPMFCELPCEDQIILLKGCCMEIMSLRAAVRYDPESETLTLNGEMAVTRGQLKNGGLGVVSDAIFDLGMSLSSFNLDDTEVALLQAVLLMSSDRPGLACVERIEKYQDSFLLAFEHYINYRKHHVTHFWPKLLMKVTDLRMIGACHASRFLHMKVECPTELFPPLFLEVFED
Outline: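 Stimulation of a TR-driven beta-lactamase reporter was quantified in GripTite HEK 293 cells. Compound series ran for 18 hrs; curves were normalized to T3 and DMSO controls and fitted to yield EC50.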

[4] = qHTS assay for small molecule antagonists of retinoid X receptor alpha signaling (AID 588546; active means well fitted inhibition curve with a large enough effect in the signal ratio, with a control signal flat, not every such curve was filed as active; the % refers to the signal ratio;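 further: cells stimulated with 9-cis-retinoic acid as agonist; on the % scale 0 is the no-effect control and ±100 the full control effect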); settings: HEK293T RXRa-UAS-bla, beta-lactamase ratio, antagonist mode; measured here: W530 green channel, cytotoxicity proxy
Outline: (§1)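 Beta-lactamase reporter inhibition, read as CCF4 fluorescence ratio (ex 405, em 460/530 nm) after 2 h at RT. HEK293T UAS-bla cells, 2500/well, were stimulated with 9-cis-RA at 500 or 100 nM final alongside test compound for 18 h at 37 C.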

[5] = target: Retinoic acid receptor RXR-alpha (Homo sapiens) (UniProt P19793); assay: as above; settings: HEK293T RXRa-UAS-bla, beta-lactamase ratio, antagonist mode
Outline: as §1

[6] = target: Voltage-gated inwardly rectifying potassium channel KCNH2 (Homo sapiens) (UniProt Q12809); assay: qHTS Assay for Small Molecule Inhibitors of the Human hERG Channel Activity (AID 588834; active means well fitted curve in the direction sought with a large enough effect; an effect the other way counts as inactive or inconclusive;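 further: top concentration of the series differs between compounds; on the % scale 0 is the no-effect control and ±100 the full control effect; lower thallium flux fluorescence means stronger hERG block; nearly all actives have a fitted effect of over 50% in size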); settings: U2OS BacMam hERG, FluxOR thallium flux fluorescence; series mostly up to 92.2 µM
Voltage-gated inwardly rectifying potassium channel KCNH2 (Homo sapiens), sequence (Q12809 whole entry, looked up): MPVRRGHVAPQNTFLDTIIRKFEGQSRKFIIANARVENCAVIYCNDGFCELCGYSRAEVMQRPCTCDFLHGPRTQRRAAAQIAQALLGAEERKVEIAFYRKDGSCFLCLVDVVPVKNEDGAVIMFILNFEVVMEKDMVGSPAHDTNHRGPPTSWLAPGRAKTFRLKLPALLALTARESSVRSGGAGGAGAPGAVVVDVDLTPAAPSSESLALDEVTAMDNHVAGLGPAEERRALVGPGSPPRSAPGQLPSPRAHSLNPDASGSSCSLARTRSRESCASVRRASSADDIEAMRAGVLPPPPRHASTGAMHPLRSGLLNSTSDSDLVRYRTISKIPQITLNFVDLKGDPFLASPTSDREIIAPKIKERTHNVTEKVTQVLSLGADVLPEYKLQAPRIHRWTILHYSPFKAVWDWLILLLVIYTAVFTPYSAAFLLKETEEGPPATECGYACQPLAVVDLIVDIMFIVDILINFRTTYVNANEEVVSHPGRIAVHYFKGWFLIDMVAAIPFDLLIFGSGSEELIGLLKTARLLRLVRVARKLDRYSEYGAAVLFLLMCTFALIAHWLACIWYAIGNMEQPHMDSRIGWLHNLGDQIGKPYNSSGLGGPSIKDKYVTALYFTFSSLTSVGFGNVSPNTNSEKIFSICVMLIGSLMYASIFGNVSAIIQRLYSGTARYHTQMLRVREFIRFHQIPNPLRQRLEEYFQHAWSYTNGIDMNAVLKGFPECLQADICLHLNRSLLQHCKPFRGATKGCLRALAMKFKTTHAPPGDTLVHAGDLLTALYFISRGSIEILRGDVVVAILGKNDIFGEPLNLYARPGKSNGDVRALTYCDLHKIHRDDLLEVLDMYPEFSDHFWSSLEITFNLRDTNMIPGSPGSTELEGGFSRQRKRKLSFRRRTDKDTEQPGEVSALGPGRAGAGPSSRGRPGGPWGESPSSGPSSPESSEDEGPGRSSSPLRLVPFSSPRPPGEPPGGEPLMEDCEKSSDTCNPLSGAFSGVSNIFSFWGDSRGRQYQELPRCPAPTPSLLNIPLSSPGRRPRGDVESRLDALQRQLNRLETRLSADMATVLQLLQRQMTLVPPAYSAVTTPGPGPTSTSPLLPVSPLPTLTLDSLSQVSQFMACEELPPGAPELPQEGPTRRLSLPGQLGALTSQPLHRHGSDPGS
Outline: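 Kinetic FDSS fluorescence; U2OS + hERG BacMam (~100 virus particles/cell); FluxOR Tl+ flux; ~10 min cpd; AC50 (Hill).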

[7] = qHTS assay for small molecule agonists of the antioxidant response element (ARE) signaling pathway (AID 651741; active means well fitted activation curve with a large enough effect in the signal ratio; the % refers to the signal ratio; further: % of control where 0% means no effect); settings: HepG2 ARE-bla reporter, beta-lactamase FRET ratio, 16 h; series mostly up to 96 µM
Outline: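 Compounds in DMSO are pinned onto HepG2 ARE-bla cells (2,000/well) that were preincubated 5 h; plates stay 16 h at 37 C, then beta-lactamase activity is detected with LiveBLAzer B/G substrate by fluorescence.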

[8] = qHTS assay for small molecule activators of the p53 signaling pathway (AID 651743; active means well fitted activation curve with a large enough effect in the signal ratio, not every such curve was filed as active; the % refers to the signal ratio; further: % of control where 0% means no effect); settings: HCT-116 p53RE-bla, beta-lactamase FRET ratio, 16 h; stronger effect = higher value
Outline: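 Cell-based beta-lactamase reporter (p53 response elements, HCT-116 background). After a 5-hour preincubation, cells received compound for 16 hours at 37 C; substrate development ran 2 hours at room temperature.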

[9] = qHTS assay for small molecule activators of the nuclear factor-kappa B (NF-kB) signaling pathway (AID 651749; active means well fitted activation curve with a large enough effect in the signal ratio; the % refers to the signal ratio; further: % of control where 0% means no effect); settings: NF-kB-bla ME-180 cells, beta-lactamase FRET ratio, 16 h; stronger effect = higher value
Outline: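 Screening used 2,000 ME-180 reporter cells per well exposed to pinned compound (23 nL) or DMSO; after 16 hr at 37C, beta-lactamase expression under NF-kB control was assessed through FRET.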

[10] = qHTS assay for small molecule disruptors of the mitochondrial membrane potential - 1 hr assay (AID 651754); settings: series mostly up to 92.2 µM; further: on the % scale 0 is the no-effect control and ±100 the full control effect; nearly all actives have a fitted effect of over 35% in size
Outline: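 HepG2, 2,000 cells/well, overnight attachment; cpd or DMSO 1 hr, 37C/5% CO2; Mito-MPS dye 30 min, 37C; fluorescence monomer (490/535) and aggregate (540/590).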

[11] = qHTS assay for small molecule disruptors of the mitochondrial membrane potential - 5 hr assay (AID 651755); settings: JC-1-type ratio dye; series mostly up to 92.2 µM; further: on the % scale 0 is the no-effect control and ±100 the full control effect; nearly all actives have a fitted effect of over 40% in size
Outline: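 HepG2 cells, attached overnight at 37C, were exposed to compound or DMSO for 5 hr at 37C, 5% CO2. Mito-MPS dye was then added for 30 min, and fluorescence read at 490/535 nm (monomers) and 540/590 nm (aggregates).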

[12] = target: Tumor necrosis factor (Homo sapiens) (UniProt P01375); assay: qHTS assay to identify small molecules that stimulate Tumor Necrosis Factor-alpha (TNF-alpha) secretion (AID 651757; active means well fitted curve in the direction sought with a large enough effect in the signal ratio; the % refers to the signal ratio; further: 0% is about no effect); settings: Human cells, HTRF 665/615 ratio; series mostly up to 92.2 µM
Tumor necrosis factor (Homo sapiens), sequence (P01375 whole entry, looked up): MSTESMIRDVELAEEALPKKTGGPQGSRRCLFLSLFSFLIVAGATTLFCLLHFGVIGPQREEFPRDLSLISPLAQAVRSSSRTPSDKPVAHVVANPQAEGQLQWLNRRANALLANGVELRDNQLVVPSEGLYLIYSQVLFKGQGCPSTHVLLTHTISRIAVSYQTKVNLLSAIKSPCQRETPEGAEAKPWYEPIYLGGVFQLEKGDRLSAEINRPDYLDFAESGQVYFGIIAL
Outline: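 Read-out is HTRF, a TR-FRET sandwich of cryptate- and XL665-labeled anti-TNF-alpha antibodies detecting cytokine secreted by THP-1 cells. Cells had been incubated with test compounds at 37 C for 17 hrs beforehand.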

[13] = qHTS assay to identify small molecules that stimulate interleukin-8 (IL-8) secretion (AID 651758; active means well fitted activation curve with a large enough effect in the signal ratio; the % refers to the signal ratio; further: 0% is about no effect); settings: HTRF ratio (665/615); series mostly up to 92.2 µM
Outline: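 THP-1, 2000 cells/well; cpd 16 h, 37 C; add cryptate + XL665 anti-IL-8 Abs; RT 1-3 h; TR-FRET read.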

[14] = qHTS assay for environmental chemicals that activate the Aryl hydrocarbon Receptor (AhR) signaling pathway (AID 651777; active means well fitted curve in the direction sought with a large enough effect; an effect the other way counts as inactive or inconclusive; further: % of control where 0% means no effect; nearly all actives have a fitted effect of over 15% in size); settings: 1A2-DRE human hepatoma cells, luciferase, 24 h; activation: stronger effect = higher value
Outline: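 Luminescence (One-Glo, 30 min, room temperature) reports AhR-driven luciferase in stably transfected human hepatoma cells bearing DRE and CYP1A2 promoter. Cells (1,200/well) were treated with compound for 24 hr at 37 C in qHTS format.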

[15] = target: Peroxisome proliferator-activated receptor alpha (Homo sapiens) (UniProt Q07869); assay: qHTS assay for small molecule agonists of the peroxisome proliferator-activated receptor alpha (PPARalpha) signaling pathway (AID 651778; active means well fitted curve in the direction sought with a large enough effect; an effect the other way counts as inactive or inconclusive; further: % of control where 0% means no effect); settings: PathHunter PPARalpha complementation, chemiluminescence, 6 h; stronger effect = higher value
Peroxisome proliferator-activated receptor alpha (Homo sapiens), sequence (Q07869 whole entry, looked up): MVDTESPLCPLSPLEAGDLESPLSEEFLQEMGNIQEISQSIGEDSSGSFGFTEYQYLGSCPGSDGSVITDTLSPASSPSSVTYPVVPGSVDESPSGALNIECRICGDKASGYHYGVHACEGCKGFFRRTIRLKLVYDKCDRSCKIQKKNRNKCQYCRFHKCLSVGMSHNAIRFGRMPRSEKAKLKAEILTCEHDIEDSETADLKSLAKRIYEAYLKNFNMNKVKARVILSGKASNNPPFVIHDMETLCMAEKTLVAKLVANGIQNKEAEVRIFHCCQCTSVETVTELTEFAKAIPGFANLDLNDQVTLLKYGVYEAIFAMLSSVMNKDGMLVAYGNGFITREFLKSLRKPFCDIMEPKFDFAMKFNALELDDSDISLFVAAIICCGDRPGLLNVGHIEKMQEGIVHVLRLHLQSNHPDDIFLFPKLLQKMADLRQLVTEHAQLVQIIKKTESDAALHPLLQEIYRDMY
Outline: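 Cells plated at 2,000/well and held overnight at 37 C, 5% CO2, then compound added by pin tool for 6 hr; after PathHunter detection reagent and 60 min at room temperature, chemiluminescence from enzyme complementation was read.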

[16] = qHTS assay for small molecule agonists of the antioxidant response element (ARE) signaling pathway measured by Nrf2-dependant transcriptional activity (AID 720636; active means well fitted curve in the direction sought with a large enough effect in the repeat runs; an effect the other way counts as inactive or inconclusive; further: % of control where 0% means no effect); settings: ARE-luc HepG2, Nrf2 luciferase reporter, 16 h; series mostly up to 92.4 µM
Outline: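 Nrf2-dependent transcription read as ONE-Glo luciferase signal from ARE-luc HepG2 reporter cells after 16 hr compound treatment at 37 C, 5% CO2, in assay medium with 1% dialyzed FBS.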

[17] = qHTS assay for small molecule antagonists of the retinoid-related orphan receptor gamma (ROR-gamma) signaling pathway - cell viability counter screen (AID 720652; active means well fitted curve in the direction sought with a large enough effect in the repeat runs; an effect the other way counts as inactive or inconclusive;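 further: compound exposure lasted 16 hr before ATP read; on the % scale 0 is the no-effect control and ±100 the full control effect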); settings: RORgamma reporter cell line viability counter screen; series mostly up to 92.2 µM
Outline: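 Luminescence from CellTiter-Glo after 30 min at room temperature reported cellular ATP as the cytotoxicity measure. Cells were the CHO reporter line with doxycycline-induced ROR-gamma expression, exposed to compound for 16 hr at 37 C.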

[18] = target: Thyroid hormone receptor beta (Homo sapiens) (UniProt P10828); assay: qHTS assay for small molecule antagonists of thyroid hormone receptor beta signaling (AID 588547; active means well fitted inhibition curve with a large enough effect in the signal ratio, with a control signal flat, not every such curve was filed as active; the % refers to the signal ratio;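 further: cells stimulated with 0.4 nM T3 agonist during compound exposure; on the % scale 0 is the no-effect control and ±100 the full control effect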); settings: TR-UAS-bla HEK293, beta-lactamase ratio, antagonist mode, 18 h
Outline: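 TR-UAS-bla GripTite HEK293 cells in 2% charcoal/dextran FBS medium were preincubated 4 h at 37 C, given compound (0.59 nM to 92 uM) plus 0.4 nM T3 (final) for 18 h, then CCF4 for 2 h at RT; Hill fit gave IC50.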

[19] = qHTS assay for small molecule agonists of the antioxidant response element (ARE) signaling pathway measured by Nrf2-dependant transcriptional activity - cell viability counter screen (AID 720653; active means well fitted curve in the direction sought with a large enough effect in the repeat runs; an effect the other way counts as inactive or inconclusive; further: on the % scale 0 is the no-effect control and ±100 the full control effect); settings: ARE-bla HepG2 viability, CellTiter-Glo ATP luminescence, 16 h; stronger effect = lower value
Outline: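 ARE-bla HepG2 cells (2,000/well) rested 5 hrs at 37C/5% CO2, then exposed to compounds in DMSO for 16 hrs. Viability was read in the same wells as intracellular ATP by luminescence, 30 min at room temperature after reagent addition.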

[20] = target: Nuclear receptor ROR-gamma (Homo sapiens) (UniProt P51449); assay: qHTS assay for small molecule antagonists of the retinoid-related orphan receptor gamma (ROR-gamma) signaling pathway (AID 651802; active means well fitted curve in the direction sought with a large enough effect; an effect the other way counts as inactive or inconclusive;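 further: luciferase reporter luminescence driven by ROR response element; on the % scale 0 is the no-effect control and ±100 the full control effect; nearly all actives have a fitted effect of over 60% in size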); settings: ROR-gamma antagonist cell reporter assay; series mostly up to 92.2 µM
Nuclear receptor ROR-gamma (Homo sapiens), sequence (P51449 whole entry, looked up): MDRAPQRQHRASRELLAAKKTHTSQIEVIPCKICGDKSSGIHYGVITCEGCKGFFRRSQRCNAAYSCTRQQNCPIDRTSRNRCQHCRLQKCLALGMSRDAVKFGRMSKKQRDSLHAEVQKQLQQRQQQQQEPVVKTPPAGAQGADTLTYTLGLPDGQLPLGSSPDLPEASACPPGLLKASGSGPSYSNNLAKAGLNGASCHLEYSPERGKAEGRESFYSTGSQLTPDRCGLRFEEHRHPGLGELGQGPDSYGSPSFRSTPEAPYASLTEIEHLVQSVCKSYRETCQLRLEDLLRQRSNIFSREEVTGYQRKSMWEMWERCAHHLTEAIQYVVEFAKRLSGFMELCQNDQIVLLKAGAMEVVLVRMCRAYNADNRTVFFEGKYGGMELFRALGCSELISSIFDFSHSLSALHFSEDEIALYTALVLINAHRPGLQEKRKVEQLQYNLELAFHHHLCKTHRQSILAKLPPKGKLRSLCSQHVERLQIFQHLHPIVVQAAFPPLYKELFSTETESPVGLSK
Outline: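 CHO, TET-inducible ROR + RORE-LUC reporter, 1536-well qHTS. Compound pinned, doxycycline added, 16hr 37C/5% CO2. ONE-Glo, 30 min RT, luminescence; signal drop scored as antagonism.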

Cc1cc(C)cc([N+](=O)[O-])c1
8.04%: max response [1]
5.59%: max response [4]
inactive: outcome [2] | outcome [3] | max response [5] 4.7% | Potency [6] | Potency [7] | activation [8] -0.0084% | activation [9] 0.968% | Potency [10] | Potency [11] | Potency [12] | Potency [13] | activation [14] 0.689% | max response [15] -0.421% | outcome [16] | Potency [17]

C=CC(=O)OCCCC
3.81%: max response [4]
inactive: outcome [2] | outcome [3] | max response [5] -2.2% | activity change % (negative = inhibition) [18] 1.99% | Potency [7] | activation [8] -0.944% | Potency [10] | Potency [11] | Potency [12] | activation [14] 0.108% | max response [15] 0.0985% | outcome [16] | Potency [17] | max response [19] -3.72%
-9.05%: max response [1]

Cc1ccccc1C(N)=O
inactive: outcome [2] | outcome [3] | max response [5] 7.98% | activity change % (negative = inhibition) [18] -3.78% | activation [8] 1.09% | activation [9] 1.42% | Potency [10] | Potency [12] | activation [14] -0.0237% | max response [15] -0.838% | Potency [20] | outcome [16] | Potency [17] | max response [19] -2.23%
-6.32%: max response [1]
9.22%: max response [4]

Cc1cccc([N+](=O)[O-])c1C(=O)O
-4.5%: max response [4]
inactive: outcome [2] | outcome [3] | max response [5] -0.976% | activity change % (negative = inhibition) [18] 13.9% | Potency [7] | activation [8] -3.44% | Potency [11] | Potency [12] | Potency [13] | activation [14] -0.538% | max response [15] 4.5% | Potency [20] | outcome [16] | Potency [17] | max response [19] 0.554%
-20.5%: max response [1]

Cc1cc([N+](=O)[O-])ccc1N
-1.24%: max response [1]
inactive: outcome [2] | outcome [3] | max response [5] 2.58% | activity change % (negative = inhibition) [18] -9.22% | Potency [7] | activation [8] -4.49% | activation [9] -0.648% | Potency [12] | activation [14] 0.911% | max response [15] -7.44% | outcome [16] | Potency [17] | max response [19] -20.9%
-8.79%: max response [4]

CC(C)(O)C(=O)O
2.28%: max response [4]
-2.22%: max response [1]
inactive: outcome [2] | outcome [3] | max response [5] 3.29% | activity change % (negative = inhibition) [18] 8.51% | Potency [7] | activation [8] -1.64% | activation [9] -0.233% | Potency [12] | max response [15] 4.71% | Potency [20] | outcome [16] | Potency [17] | max response [19] 1.81%

FB(F)F
-9.29%: max response [1]
16.6%: max response [4]
inactive: outcome [2] | outcome [3] | max response [5] -6.25% | activity change % (negative = inhibition) [18] 15.2% | Potency [7] | activation [9] 5.29% | Potency [10] | Potency [11] | Potency [12] | activation [14] -0.371% | max response [15] -1.82% | outcome [16] | Potency [17] | max response [19] 3.97%
